Compound activity (PubChem BioAssay)
Many of the other results were omitted from the sample, so hits are more common in it than they were.
ST2 inh: inhibitors of human ST2 (IL1RL1) binding to IL-33, primary screen, biochemical, AlphaLISA; Interleukin-1 receptor-like 1 (Homo sapiens), Q01638; AlphaLISA ST2-Fc/biotin-IL-33 interaction, 1 h; inhibition, % for hits at 17 µM; 78,000 tested, 2.3% active; AID 1259354, 2018; in the data active = inhibition above about 30%
A number is an active result; i = inactive.

SMILES | ST2 inh
CCc1ccc(C2CC(c3ccccc3Cl)Nc3ncnn32)cc1 (configuration not stated) | i
CC1CCN(Cc2cc([N+](=O)[O-])c(O)c3ncccc23)CC1 | i
Cc1cc(/C=C2\NC(=O)N(Cc3ccc(Cl)cc3)C2=O)c(C)n1-c1ccc(C#N)cc1 | i
COc1ccccc1Cc1noc(/C=C/c2ccccc2Cl)n1 | i
O=c1/c(=C/c2cccc([N+](=O)[O-])c2)sc2n1CN(c1ccc3c(c1)OCO3)CN=2 | 36.0%
c1ccc(COc2cccc(CN3CCSCC3)c2)cc1 | i
C=CCSC1=C(C#N)C(c2ccc(C)o2)CC(=O)N1 (configuration not stated) | i
O=C1C[C@@H]2CCN(C(=O)NC3CCCCC3)C[C@@H]2CCN1CCN1CCNC1=O | i
CC1=NC(Nc2nc(C)c3ccccc3n2)=NC(C)(C)C1 | 36%
Cc1ccc(C(=O)Nc2cccc([N+](=O)[O-])c2)cc1Cl | i
CCN1C(=O)N(C2Cc3ccccc3C2)C(=O)C12CCN(Cc1cn[nH]c1-c1ccc(OC)cc1)CC2 | i
O=C(Nc1ccc(S(=O)(=O)N2CCCC2)cc1)C(F)(F)F | i
CCN(c1ccccc1)S(=O)(=O)c1ccc(Br)s1 | i
O=C(O)CCCC[C@@H]1CCSS1 | i
Brc1ccc(-c2cn3ccccc3n2)s1 | i
COc1ccc(OC)c(/C=C2/C(=O)NN(c3ccc(C)c(Cl)c3)C2=O)c1 | i
Cc1cc(N2CCN(C)CC2)nc2ccc(NC(=O)c3ccc(Cl)nc3)cc12 | i
Cc1ccc(OCC(=O)N2CCN(S(=O)(=O)c3cc4c5c(c3)CCN5C(=O)CC4)CC2)cc1 | i
O=C(c1cc2ncc(Br)cn2n1)N1CCOCC1 | 38.0%
Cc1ccc(N=Cc2nc(-c3ccccc3)oc2O)cc1Cl | i
Cc1ccsc1S(=O)(=O)N[C@@H]1C[C@@H](CO)N(C)C1 | i
N#C/C(=C\Nc1ccc(S(N)(=O)=O)cc1)c1nc(-c2ccc(Cl)cc2)cs1 | i
CCOc1ccc(NC2=CC(=NS(=O)(=O)c3ccc(F)cc3)c3ccccc3C2=O)cc1 | 95.0%
C=CCN(CC=C)C(=O)CN1CC=C(n2c(=O)[nH]c3ccccc32)CC1 | 31%
O=C(CCCn1c(=O)[nH]c2ccsc2c1=O)N1CCC(Cc2ccccc2)CC1 | i
SMILES | ST2 inh
COc1ccc(N(C(=O)c2ccc(C(C)(C)C)cc2)C2C=CS(=O)(=O)C2)c(OC)c1 (configuration not stated) | i
O=C(Nc1cc2cccc([N+](=O)[O-])c2oc1=O)c1cccc(I)c1 | i
COc1ccc(CNc2ccccc2C(=O)O)cc1 | i
O=[N+]([O-])c1ccccc1CN1CCN(Cc2ccccn2)CC1 | i
COc1ccccc1NC(=O)CSc1nc2c(cc1C#N)CCC2 | i
Cc1c(N=Cc2cc(Br)cc(Br)c2O)c(=O)n(-c2ccccc2)n1C | i
COc1ccc(S(=O)(=O)N=C2C=CC(=O)c3ccccc32)cc1 | 39.0%
O=C(CN1C(=O)c2ccccc2C1=O)Nc1ccc(Br)cc1 | 34%
O=[N+]([O-])c1ccccc1S(=O)(=O)Nc1cccc(C(F)(F)F)c1 | i
COC(=O)c1ccc(C(=O)Nc2nc3c(cc4c5c(cccc53)CC4)s2)cc1 | i
CC(=O)N1CCN(Cc2c(F)cccc2F)CC1 | i
CN1CCC2(CCC1=O)CCN(c1nccc3ccccc13)CC2 | i
CC(C)C(=O)N1c2ccccc2NC2=C(C(=O)CCC2)C1c1ccco1 (configuration not stated) | 30%
Cc1cc(C(=O)N2CCc3onc(-c4ccccc4)c3C2)nc(C)n1 | i
N#CSC(C#N)Cc1ccc([N+](=O)[O-])cc1 (configuration not stated) | 51.0%
NCCCCC(=O)O | i
O=S(=O)(Nc1ccccn1)c1ccc(N=Cc2cccc(Cl)c2)cc1 | i
N#C/C(=C\c1cccs1)c1nc(-c2ccc(Cl)cc2)cs1 | 46%
C#CCOc1nc2c(c(=O)n(C)c(=O)n2C)n1Cc1ccccc1Cl | i
CC(C)(C)CC(=O)N[C@@H]1C=C(C(=O)NCCC(N)=O)C[C@@H](O)[C@@H]1O | 83%
CN(C)/C=C/C=C/C=C1\CCC/C(=C\C=C\N(C)C)C1=O | 63%
CCOc1cc(-c2ccc(O)cc2)cc(=O)c2c(C)oc(C)c12 | i
Cc1ccc(-c2noc([C@@H]3C[C@H](NS(=O)(=O)c4ccc(C)cc4)CN3C)n2)cc1 | i
CC1CCCCN1S(=O)(=O)c1ccc2[nH]c(=O)cc(C(=O)NCCN3CCCCCC3)c2c1 (configuration not stated) | i
CCCOc1ccc(-c2nn(-c3ccccc3)cc2/C=c2\sc3ncnn3c2=O)cc1 | i
SMILES | ST2 inh
Cc1[nH]nc(CCC(=O)N2CCC3(CCCN(CCc4ccccc4)C3)C2)c1C (configuration not stated) | i
CCc1nc2oc(C(=O)c3ccc(Cl)cc3)c(N)c2c2c1COC(C)(C)C2 | i
COc1cc(NC2OC(=O)c3ccccc32)c(OC)cc1Cl (configuration not stated) | i
O=C(NCCN1CCC(Cc2ccccc2)CC1)c1cc(-c2ccncc2)nc2ccccc12 | i
CC(C)(C)NC(=O)CN1C(=O)S/C(=C\c2ccccc2)C1=O | i
C#CCOc1c(Cl)cc(/C=C2/NC(=O)NC2=O)cc1Cl | i
COc1ccc(-c2c3c(=O)n(C)c(=O)n(C)c3c3c(-c4ccccc4)cc(C)nn23)cc1 | 31%
